GSIS activator: GLuc luminescence reporter in INS-1E cells, primary screen for activators of glucose-dependent secretion of insulin. INS-1E GLuc reporter insulin secretion, 2-3 h. activation, % at 16.6 µM. hit rate 0.61% among 370,000. AID 743287;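 active = lowest replicate activation of at least 40%, so every replicate reaches that level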;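 also: 0% = median of neutral control wells and 100% = median of IBMX positive control wells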
PGC1a acetyl inh: lowers PGC1a acetylation signal in U2OS cells. AlphaScreen anti-acetyl-lysine; with virally co-expressed GCN5 acetyltransferase. inhibition, % at 15.6 µM. hit rate 0.17% among 350,000. AID 651687;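 active = every replicate shows inhibition of at least 40%; inconclusive = mean inhibition at least 40% but some replicate below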;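 also: 0% = neutral control wells and 100% = positive control wells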
AF4-AF9 inh: inhibitors of human MLL-AF4/AF9 interaction; hit rate 0.47% among 350,000; P42568; AlphaScreen, biotin-AF4 peptide binding to FLAG-AF9; inhibition, % at 10 µM; AID 651704;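 active = every replicate reaching a set inhibition limit, whatever the replicate mean, cut at about 25% in these data; inconclusive = mean inhibition reaches that limit but some replicates miss it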;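 also: 0% = plate neutral control median and 100% = total signal loss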
Target sequence (P42568 whole entry, looked up): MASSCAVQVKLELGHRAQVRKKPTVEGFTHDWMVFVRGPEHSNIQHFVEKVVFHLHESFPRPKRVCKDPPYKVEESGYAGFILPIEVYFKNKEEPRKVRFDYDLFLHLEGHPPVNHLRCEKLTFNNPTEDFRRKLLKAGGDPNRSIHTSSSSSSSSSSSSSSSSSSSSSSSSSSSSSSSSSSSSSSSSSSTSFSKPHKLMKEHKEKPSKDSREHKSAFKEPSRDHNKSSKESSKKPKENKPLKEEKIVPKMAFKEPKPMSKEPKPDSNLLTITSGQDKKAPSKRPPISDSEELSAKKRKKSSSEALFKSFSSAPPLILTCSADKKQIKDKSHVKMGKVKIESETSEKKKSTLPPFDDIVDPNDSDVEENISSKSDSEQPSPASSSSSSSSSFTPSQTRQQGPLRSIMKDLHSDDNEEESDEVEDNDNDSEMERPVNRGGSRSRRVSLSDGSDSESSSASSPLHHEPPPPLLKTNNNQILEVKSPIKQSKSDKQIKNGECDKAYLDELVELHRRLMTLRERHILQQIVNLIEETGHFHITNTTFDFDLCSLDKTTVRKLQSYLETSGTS
Env fusion inh: inhibitors of HIV Env-mediated cell fusion | inhibition, % at 12.3 µM | HeLa-JRFL Env/CEM21 cell fusion, luciferase | AID 651610 | hit rate 1.1% among 360,000;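 active = mean replicate inhibition score of at least 50 and every replicate individually at or above 50; inconclusive = only one of the two criteria met; inactive = mean below 50 and not all replicates reaching 50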;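 also: 0% = plate neutral controls and 100% = maraviroc near 300 nM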
NSD2 inh: inhibitors of human histone methyltransferase NSD2 | hit rate 0.54% among 310,000 | NSD2 peptide methylation, AlphaScreen, 120 min | inhibition, % at 12.5 µM | O96028 | AID 743445; in the data active = inhibition above about 50%
An asterisk follows results filed as active; ? = inconclusive; . = no result given; [ ] = another dose, or the depositor's remark. Rows were chosen to be rich in hits. Some 2.1% of all compounds tested hit in one or more screens of this group.

SMILES | GSIS activator | PGC1a acetyl inh | AF4-AF9 inh | Env fusion inh | NSD2 inh
Cn1nnnc1Sc1ncnc2scc(-c3cccc(F)c3)c12 | 22 | -11 | 1 | -27 | .
Cc1ccc(Cl)c(OCC(=O)Nc2ccc(S(=O)(=O)NC3=NCCCCC3)cc2)c1 | -22 | -2 | -28 | 2 | -1
COc1ccc(C2=Nn3c(nnc3-c3ccccc3F)SC2)cc1OCC1CC1 | 79* | -7 | 2 | -22 | .
Cc1cc(C)nc(Nc2n[nH]c(COc3ccccc3)n2)n1 | . | -27 | . | . | .
CCOC(=O)C1=NN(C(=O)c2ccc(C)cc2)C(O)(c2ccc(Cl)cc2)C1 (centres undefined) | -10 | 1 | . | -17 | 4
O=C(Nc1ccc(C(=O)N2CCCC2)cc1)C1CCCCC1 | -8 | 0 | -1 | -1 | .
COc1cc2ccc(CC(=O)O)cc2cc1OC | 77* | . | -6 | -32 | 1
COc1ccc(Nc2ccccc2N)cc1 | . | 11 | 40* | 3 | 34
Cc1ccc(C)c(CS(=O)(=O)c2cn(CC(=O)N3CCC(C)CC3)c3ccccc23)c1 | -17 | -3 | . | 120* | 0
c1ccc(Cn2nnc3c(N4CCc5ccccc54)ncnc32)cc1 | 86* | 5 | . | -127 | -2
O=C(/C=C/c1cccnc1)c1ccc(NC(=O)c2cccc(Br)c2)cc1 | . | -5 | . | 24 | 5
C[C@H]1CCCCO[C@H](CN(C)Cc2ccc(C(F)(F)F)cc2)[C@@H](C)CN([C@@H](C)CO)C(=O)c2cc(NS(=O)(=O)c3ccc(F)cc3)ccc2O1 | -16 | 13 | 1 | 68*[16.7 µM] | .
O=C(c1ccccn1)N1CC2(C1)[C@H](c1ccccc1)[C@@H](CO)N2C(=O)CC1CC1 | 15 | -4 | -3 | . | .
N#Cc1ccc(CSc2nnc(COc3ccccc3)n2-c2ccccc2)cc1 | -21 | 0 | . | 75* | -5
Cc1ccc(S(=O)(=O)Nc2ccc3c(c2)C(=O)N([C@@H](C)CO)C[C@H](C)[C@@H](CN(C)CC2CC2)OCCCC[C@H](C)O3)cc1 | -4 | -12 | . | 2[16.7 µM] | .
C=CCNC(=S)NNc1nc2sc3c(c2c(=O)[nH]1)CC(C)(C)OC3 | 4 | -4 | -4 | 4 | 4
C=CCNc1sc(C(=O)C(C)(C)C)c(N)c1C#N | . | 0 | . | 4 | 6
CS(=O)(=O)c1ccc(C(=O)OCC(=O)NC(=O)C2COc3ccccc3O2)cc1[N+](=O)[O-] (centres undefined) | 106* | 4 | -2 | -4 | -1
COc1ccccc1Oc1ccc2c(c1)C(=O)N(c1ccc(C)cc1)C2=O | 57 | 104* | . | . | 3
O=C(CSc1nnc(Cc2ccccc2)o1)c1ccc(F)cc1 | . | 0 | -1 | -13 | -7
Cc1nc2scc(C)n2c(=O)c1S(=O)(=O)Nc1ccc(OC(F)(F)F)cc1 | -36 | -6 | -7 | 55* | -1
O=C(O)CCCCCN1C(=O)/C(=C\c2cn(-c3ccccc3)nc2-c2cccs2)SC1=S | 18 | -5 | -3 | 5 | 5
CC1CCCC(C)N1/N=C/c1ccc(O)c(O)c1 (centres undefined) | 0 | -1 | 3 | 0 | 60*
NC1=NC(=O)/C(=C/c2cccs2)S1 | 12 | -4 | . | . | -1
NC(N)=NN=Cc1ccnc2ccccc12 | -4 | . | 5 | 27 | .
SMILES | GSIS activator | PGC1a acetyl inh | AF4-AF9 inh | Env fusion inh | NSD2 inh
C/C(=N\NC(=O)c1cc(-c2ccc(Br)s2)[nH]n1)c1ccncc1 | 33 | 1 | -1 | 13 | -2
CC(SCc1ccccc1)C(=O)N/N=C/c1ccc2c(c1)OCO2 (centres undefined) | . | -4 | . | . | 5
C#CCOC(=O)Nc1cccn(Cc2c(Cl)cccc2Cl)c1=O | . | 8 | . | -139 | 1
O=C(c1ccco1)N1CCN(c2ncnc3c2nnn3Cc2ccccc2Cl)CC1 | -4 | . | . | . | 2
CCC(=O)Nc1ccc2c(c1)C(=O)N(C)C[C@H](OC)[C@@H](C)CN(C(=O)c1ccccn1)[C@H](C)CO2 | 8 | -11 | 32* | . | .
COc1ccc2sc(N(CCN(C)C)C(=O)/C=C/c3cccs3)nc2c1 | -32 | . | 33* | 21 | -1
Cc1[nH]c(C)c(S(=O)(=O)NCC(C)c2ccccc2)c1C(=O)N1CCCCC1 (centres undefined) | -5 | -18 | 1 | 3 | 4
Cc1ccccc1N=C(NOCc1ccc(Cl)cc1Cl)c1nonc1N | 19 | -24 | . | 45 | -3
COc1ccc(C2CNC(=O)C2)cc1OC1CCCC1 (centres undefined) | 45* | 1 | -1 | 6 | .
Cc1nnc(SCC(=O)Nc2nsc(-c3ccccc3)n2)s1 | 1 | 1 | . | 57* | 1
CC(C)(C=O)C1=CC(=O)c2ccccc2C1=O | -35 | . | 6 | 17 | 92*
CC1=C(C(=O)NCc2ccco2)C2(CCC(C)CC2)OC1=O (centres undefined) | . | . | -1 | 6 | .
COc1ccc(-c2nn(-c3ccccc3)cc2/C=C/C(=O)OCC(=O)Nc2ccccc2C#N)cc1 | 24 | . | 1 | 3 | 0
Cc1nnc(SCC(=O)N2c3ccccc3C(C)(c3ccccc3)CC2(C)C)s1 (centres undefined) | -22 | . | . | 62* | -1
O=C(NC1CCCCC1)C1c2ccccc2OCC(=O)N1CCCN1CCOCC1 (centres undefined) | 13 | . | -1 | -26 | .
CCN(CC)CCNC(=O)c1ccc(NC(=O)COc2ccccc2F)cc1 | 10 | 2 | -2 | -4 | 13
C[C@H]1CN([C@@H](C)CO)C(=O)Cc2cc(NC(=O)Cn3cnnn3)ccc2O[C@H]1CN(C)Cc1ccc(C(F)(F)F)cc1 | -8 | -3 | -2 | 92*[16.7 µM] | .
Cc1cc(C)n(CC(=O)n2c3ccccc3c3ccccc32)n1 | 53* | 0 | . | . | -6
CC(C)Oc1ccc(C(=O)CCN2CCCCC2)cc1 | . | -2 | . | -8 | 10
Cc1nnc2n1N=CC=C(c1ccccc1)S2 | 41* | . | . | 26 | 0
CC(C)N1C(=O)c2ccccc2NC(=O)C1C(=O)NCc1ccccc1 (centres undefined) | -7 | . | 1 | 59* | .
Cc1ccc(S(=O)(=O)Nc2ccccc2C(=O)Nc2sccc2C(=O)NN(C)C)cc1 | . | 3 | 4 | 14 | .
O=C(CSc1nnc(-c2ccccc2)n1-c1ccc(Cl)cc1)N/N=C/c1ccccc1C(=O)O | -3 | 45* | -11 | -17 | -3
O=C(Nc1nc2ccccc2[nH]1)c1ccccc1F | 11 | 14 | . | 75* | .
